# Results as given in PubChem BioAssay.
# Results filed as inconclusive are left out. Active and inactive are the calls of the source. Unless noted, the limit is not given here; nearly all actives have AC50 up to about 30 µM.
# Key:
# [1] = liver-stage malaria parasite growth inhibition, primary screen, cell-based, HepG2, luciferase luminescence, HepG2 viability (AID 624349; in the data active = parasite load remaining mostly below about 12%, no sharp cut-off; inactive = mostly above about 10%;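 also: 100% = mean of DMSO negative control wells on the same plate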); settings: P. berghei liver stage in HepG2, luciferase luminescence, concentration not given here; parasite load remaining: stronger effect = lower value; viability: measured here: HepG2 viability without parasites
# [2] = stimulators of nuclear beta-catenin in C2C12, primary screen, imaging, WNT3A-conditioned medium, mouse C2C12, NPC library (AID 1117326; in the data active = nuclear beta-catenin stimulation mostly above about 4.2%, no sharp cut-off; inactive = mostly below about 10%; also: reference of the scale not given here); settings: stronger effect = higher value
# [3] = stimulators of insulin release from INS-1E, primary screen, cell-based, 5 mM glucose, NPC library (AID 1117329;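 active = compound raises insulin release from rat beta cells at 5 mM glucose, no numeric limit stated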; also: reference of the scale not given here); settings: rat INS-1E insulin secretion, at 10 µM, stronger effect = higher value
# [4] = growth inhibition of GSK3B-pretreated HCT116 cells – cell-based, CellTiter-Glo, 0.2 to 20 µM (AID 1117336;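 active = compounds lowering colon cancer cell viability after pretreatment blocking the GSK3B kinase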); settings: HCT116 viability after GSK3B inhibitor, at 20 µM, stronger effect = higher value
# [5] = inhibition of endothelial tube formation, primary screen, imaging, VEGF stimulated, CD31 staining, tube area, NPC library (AID 1117340;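 active = compound that reduces growth-factor-driven endothelial tube area in a mixed cell culture, no cutoff stated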); settings: VEGF-stimulated ADSC/ECFC co-culture, at 10 µM, stronger effect = higher value
# [6] = glucagon-like peptide 1 release enhancers, primary assay, NCI-H716 cell line, NPC library (AID 1117341;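 active = compound raises GLP1 secretion from the human gut endocrine cells, with no numeric limit stated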; also: reference of the scale not given here); settings: NCI-H716 cells, at 10 µM, stronger effect = higher value
# [7] = HCT116 colon cancer cell growth inhibition, primary screen, CellTiter-Glo luminescence, NPC library (AID 1117342;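 active = compounds that lower survival of HCT116 colon cancer cells in the luminescence readout, no numeric limit stated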); settings: at 20 µM (top of the series)
# [8] = CellTiter-Glo luminescent readout of SW480 viability loss, NPC library primary (AID 1117343;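 active = compounds that lower viability of the colon cancer cells in the luminescence readout, with no numeric limit stated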); settings: CellTiter-Glo luminescence; at 20 µM (top of the series) unless noted
# [9] = decreased DLD-1 cellular survival, CellTiter-Glo luminescent readout, NPC compound collection, primary HTS (AID 1117346;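 active = compounds that lower survival of DLD-1 colon cancer cells in the luminescence readout, no cutoff given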); settings: DLD-1 viability, CellTiter-Glo luminescence; at 20 µM (top of the series)
# [10] = viability loss in pontine glioma line – cell-based, SU-DIPG-XXV, MIPE5.0, CellTiter-Glo, qHTS, dose response (AID 1347065; cut-off not given, nearly all actives have AC50 up to about 26 µM;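 also: cells exposed to compound for 48 hours before ATP readout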); settings: CellTiter-Glo ATP luminescence
# [11] = JHH-DIPG-1 glioma cell viability, MIPE5.0 library, CellTiter-Glo luminescence, qHTS (AID 1347067; cut-off not given, nearly all actives have AC50 up to about 26 µM;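 also: cells exposed to compound for 48 hours before readout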); settings: JHH-DIPG-1 glioma viability, CellTiter-Glo ATP luminescence
# [12] = SU-DIPG-XXV glioma cell viability, MIPE5.0 library, qHTS (AID 1347068; cut-off not given, nearly all actives have IC50 up to about 30 µM)
# [13] = sensitizers of A549 cells to miR-34 induction, primary screen, imaging, A549 dox-inducible miR-34, nuclei and caspase counts (AID 1347080;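 active = compounds whose cell count with miR-34 switched on is under 0.7 times the count with it off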); settings: A549 miR-34 inducible, Hoechst nuclei count, 48 h
# [14] = survival rescue of mitochondrial mutant cells in low glucose, primary screen, MELAS cybrids, Rieske KO mouse fibroblasts, CellTiter-Glo (AID 1508586;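 active = mean z-score across replicates of 1.96 or higher in either the MELAS or the Rieske mutant cell line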;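 also: z relative to plate mean and SD of compound and empty wells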)
# [15] = viability rescue of complex I mutant cybrids, primary screen, cell-based, galactose medium, ATP luminescence (AID 1645843;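 active = z-score of at least 1.8 in each of two replicates, scored against plate mean and spread of sample wells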;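 also: positive z means more ATP and so rescue of galactose-driven cybrid death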); settings: complex I mutant cybrid cells, 72 h, stronger effect = higher value
# [16] = growth inhibition of DIPG glioma cells, dose response, cell-based, JHH-DIPG-1, MIPE4.0, CellTiter-Glo, qHTS (AID 1347062; cut-off not given, nearly all actives have AC50 up to about 27 µM;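 as to AC50: cells exposed to compound for two days before readout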); settings: JHH-DIPG-1 viability, CellTiter-Glo ATP luminescence
# [17] = growth inhibition of DIPG glioma cells, dose response, cell-based, SU-DIPG-IV, MIPE4.0, CellTiter-Glo, qHTS (AID 1347063); settings: SU-DIPG-IV viability, CellTiter-Glo ATP luminescence;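 also: compound exposure lasted 48 hours before the viability readout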
# [18] = SU-DIPG-VI glioma cell viability, MIPE4.0 library, CellTiter-Glo luminescence, qHTS (AID 1347066); settings: CellTiter-Glo ATP luminescence;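 also: cells exposed to compound for 48 hours before readout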
# [19] = stronger effect = lower value, cell number ratio, induced over uninduced
# [20] = measured here: relative caspase fold change +Dox/-Dox
# [21] = measured here: total cells with miR-34 induction, stronger effect = lower value
# [22] = measured here: total cells without miR-34 induction
# [23] = MELAS cybrid survival, CellTiter-Glo 48 h, stronger effect = higher value
# [24] = Rieske KO mouse fibroblast survival, CellTiter-Glo 72 h
compound,measurement,setting,value
CC(=O)O[C@@]12CO[C@@H]1C[C@H](O)[C@@]1(C)C(=O)[C@H](O)C3=C(C)[C@@H](OC(=O)[C@H](O)[C@@H](NC(=O)OC(C)(C)C)c4ccccc4)C[C@@](O)([C@@H](OC(=O)c4ccccc4)[C@H]21)C3(C)C,parasite load remaining,[1],80.3% (inactive)
same,viability,[1],114%
same,nuclear beta-catenin stimulation,[2]; at 10 µM,66.2% (active)
same,nuclear beta-catenin stimulation,"[2]; stimulation, at 2 µM",49.3%
same,insulin secretion stimulation,[3],-0.6% (inactive)
same,viability decrease,[4],71.8% (active)
same,tube area decrease,[5],98.1% (active)
same,GLP1 secretion stimulation,[6],-0.5% (inactive)
same,inhibition of viability,[7],58.9% (active)
same,viability decrease (inhibition),[8],36.5% (active)
same,viability decrease (inhibition),[9],31.8% (active)
same,AC50,[10],0.00209 µM (active)
same,outcome,[11],inactive
same,outcome,[12],inactive
same,fold change,[13]; [19],0.999 (inactive)
same,fold change,[13]; [20],0.907
same,cell count,[13]; [21],2910
same,cell count,[13]; [22],2910
same,z-score,[14]; [23],-1.22 (inactive)
same,z-score,[14]; [24],0.541
same,z-score,[15],-0.435 (inactive)
CC=CC1=C(C(=O)O)N2C(=O)[C@@H](NC(=O)[C@H](N)c3ccc(O)cc3)[C@H]2SC1,nuclear beta-catenin stimulation,[2]; at 10 µM,1% (inactive)
same,nuclear beta-catenin stimulation,"[2]; stimulation, at 2 µM",2.9%
same,insulin secretion stimulation,[3],-0.3% (inactive)
same,viability decrease,[4],4.9% (inactive)
same,tube area decrease,[5],-8.9% (inactive)
same,GLP1 secretion stimulation,[6],-4% (inactive)
same,inhibition of viability,[7],41.6% (inactive)
same,viability decrease (inhibition),[8],45.4% (inactive)
same,viability decrease (inhibition),[9],33.9% (inactive)
same,outcome,[16],inactive
same,outcome,[17],inactive
same,outcome,[18],inactive
CCCCCCCCOc1ccccc1C(=O)Nc1ccc(C(=O)OCC[N+](C)(CC)CC)cc1,nuclear beta-catenin stimulation,[2]; at 10 µM,4.2% (inactive)
same,nuclear beta-catenin stimulation,"[2]; stimulation, at 2 µM",0.1%
same,insulin secretion stimulation,[3],15.7% (inactive)
same,viability decrease,[4],99.7% (active)
same,tube area decrease,[5],101% (active)
same,GLP1 secretion stimulation,[6],-3.3% (inactive)
same,inhibition of viability,[7],98.4% (active)
same,viability decrease (inhibition),[8],88.6% (active)
same,viability decrease (inhibition),[9],99% (active)
same,AC50,[16],23.5 µM (active)
same,AC50,[17],18.7 µM (active)
same,fold change,[13]; [19],0.913 (inactive)
same,fold change,[13]; [20],0.694
same,cell count,[13]; [21],7980
same,cell count,[13]; [22],8740
same,z-score,[14]; [23],-0.155 (inactive)
same,z-score,[14]; [24],-0.0436
CCCCCCOC(=O)NC(=N)c1ccc(NCc2nc3cc(C(=O)N(CCC(=O)OCC)c4ccccn4)ccc3n2C)cc1,nuclear beta-catenin stimulation,[2]; at 10 µM,2.7% (inactive)
same,nuclear beta-catenin stimulation,"[2]; stimulation, at 2 µM",2.3%
same,insulin secretion stimulation,[3],0.9% (inactive)
same,viability decrease,[4],78.3% (active)
same,tube area decrease,[5],-1.4% (inactive)
same,GLP1 secretion stimulation,[6],-2.6% (inactive)
same,inhibition of viability,[7],118% (active)
same,viability decrease (inhibition),[8],155% (active)
same,viability decrease (inhibition),[9],102% (active)
same,AC50,[16],26.4 µM (active)
same,outcome,[17],inactive
same,AC50,[18],26.4 µM (active)
same,outcome,[12],inactive
